# About 83,000 compounds went through this panel and 20% of them were active in at least one assay; those are over-represented in the sample as a whole.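 Results are percent growth after 48 hours of single-concentration exposure. 100 means growth as in untreated cells, lower positive values show inhibition; negative values down to -100 show cell death.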 A number with no mark means an inactive call. Activity calls are given as the source filed them. Rule for the calls: active = growth percent below 10; inactive = the rest.
# Assays:
# Experiment in all cases: NCI-60 one-dose screen, 48 h (100 = growth as untreated, 0 = no growth, -100 = all killed)
# NCI-H23 lung = settings: 10 µM unless noted
# NCI-H322M lung = settings: 10 µM unless noted
# HOP-62 NSCLC = settings: 10 µM unless noted
# NCI-H460 lung = settings: 10 µM unless noted
# A549/ATCC NSCLC = settings: 10 µM unless noted
# 786-0 renal = settings: 10 µM unless noted
# COLO 205 colon = settings: 10 µM unless noted
# DU-145 prostate = settings: 10 µM unless noted
# K-562 leukemia = settings: 10 µM unless noted
# MALME-3M melanoma = settings: 10 µM unless noted
# MDA-MB-231 breast = settings: 10 µM unless noted
# SF-268 CNS = settings: 10 µM unless noted
# SF-539 CNS = settings: 10 µM unless noted
# M14 melanoma = settings: 10 µM unless noted
# RXF 393 renal = settings: 10 µM unless noted
# SF-295 CNS = settings: 10 µM unless noted
# UACC-257 melanoma = settings: 10 µM unless noted
# NCI-H226 lung = settings: 10 µM
# HOP-92 NSCLC = settings: 10 µM unless noted
# NCI-H522 lung = settings: 10 µM
SMILES,growth (NCI-H23 lung),growth (NCI-H322M lung) [%],growth (HOP-62 NSCLC),growth (NCI-H460 lung),growth (A549/ATCC NSCLC),growth (786-0 renal),growth (COLO 205 colon),growth (DU-145 prostate),growth (K-562 leukemia),growth (MALME-3M melanoma),growth (MDA-MB-231 breast),growth (SF-268 CNS),growth (SF-539 CNS),growth (M14 melanoma),growth (RXF 393 renal),growth (SF-295 CNS),growth (UACC-257 melanoma),growth (NCI-H226 lung) [%],growth (HOP-92 NSCLC),growth (NCI-H522 lung)
Clc1nc(-c2ccccn2)nc2sc3c(c12)CCCCCC3,82.4%,84.5,86.6%,90.9%,99.8%,98.4%,115%,22.6%,79.8%,94.2%,117%,94.6%,97.3%,86.8%,,,,,,
O=C1NC(=O)C2(CCCC2C(=O)O)N1 (stereo not drawn),98.3%,117,111%,106%,105%,94.9%,109%,120%,98%,140%,105%,109%,101%,106%,117%,99.8%,86.7%,,,
COc1ccc(C(=O)COc2cccc(/C=C3\CSc4ccc(C)cc4C3=O)c2)cc1,,104,104%,104%,96%,100%,116%,109%,29.3%,98.2%,79.4%,104%,103%,93.8%,71.1%,102%,95.5%,77.7,98.5%,45.8%
Nc1cc(Br)c(-c2nnc(CCC(=O)c3nc4ccccc4[nH]3)o2)c(Br)c1,70.8%,,82.2%,102%,90.7%,85.8%,70.6%,103%,27%,58.7%,76.7%,88.2%,93.9%,79.8%,92.6%,66.3%,90.7%,,26.3%,24.6%
C=C[C@H]1C[C@@H]2C[C@@H]3[C@H]4C/C=C\C(=O)NCCCC5NC(=O)C(=C(O)/C=C/[C@@H]4CC(=O)[C@H]3[C@@H]2[C@H]1C)C5=O (stereo partly drawn),-8.31% (active),,-82.3% (active),-69.4% (active),-91% (active),,-82.9% (active),-95.7% (active),-58.1% (active),-72% (active),-75.6% (active),-88.6% (active),-81.1% (active),,-85.6% (active),9.25% (active),-89.1% (active),,-85.7% (active),46.4%
CCOC(=O)C1=C(C)N2C(=NC3=C(CCCC/C3=C\c3cc(OC)c(OC)c(OC)c3)C2c2cc(OC)c(OC)c(OC)c2)S1 (stereo not drawn),61.9%,96.5,50%,60%,60.3%,,81.2%,86%,31.2%,51.8%,71.9%,80.6%,79.9%,79%,,56.5%,,,,
Cn1cc(C(=O)NCCC(=N)N)cc1NC(=O)CN=C(N)N,,106,85.9%,107%,99.2%,85.4%,103%,104%,134%,106%,94.1%,112%,104%,94.2%,114%,110%,99.9%,90.7,89.5%,87.5%
COc1ccc2nc(-n3nc(C)cc3C)c(-n3nc(C)cc3C)nc2c1,97.1%,,105%,108%,115%,105%,113%,128%,114%,108%,103%,119%,107%,102%,104%,98.7%,119%,,115%,100%
FC(F)(F)Oc1ccc2c(c1)C[C@H]1C[C@@H](c3ccoc3)N2O1,96.5%,117,,114%,92.1%,105%,110%,110%,91.8%,109%,93.9%,126%,93.9%,117%,134%,91.2%,87.4%,,82.8%,99.6%
COc1cccc(Nc2nc(NCCO)c3ccccc3n2)c1,85.8%,86.4,93.1%,,68.3%,86%,108%,97%,42.7%,75.7%,65.3%,72.5%,81.5%,77.7%,70.7%,,95.8%,,,70.8%
COc1ccc(-c2nc3sc(C)cn3c2/C=C/C(=O)c2cc(OC)c(OC)c(OC)c2)cc1,,76.1,90.1%,50.5%,57.1%,48.2%,67.9%,82.2%,75.6%,39.3%,39.5%,73.4%,77.6%,43%,84.5%,51.3%,50.8%,76.9,46.2%,37.8%
O=C(CCc1nnc2sc(/C=C\c3ccccc3)nn12)c1nc2ccccc2[nH]1,73.4%,,75.8%,96.7%,97.5%,89.7%,90.7%,98%,2.17% (active),93.8%,83%,107%,65.9%,90.7%,108%,83.8%,94.9%,,52.9%,95.1%
CCN(CC)CCCNc1ccc(C)c2sc3ccccc3c(=O)c12,53.8%,57.2,40.9%,,19.1%,32.5%,-70.2% (active),43.2%,-7.56% (active),-61.7% (active),-12.1% (active),48.1%,51.5%,-64.8% (active),1.02% (active),32.5%,-61.3% (active),,25.3%,54.4%
COc1ccc(/C=C(\C#N)c2cc3ccccc3n2C)cc1,39.4%,48.3,,6.08% (active),27.2%,32.9%,-17.8% (active),2.99% (active),7.26% (active),60.8%,31%,47.5%,-15.9% (active),6.61% (active),-6.28% (active),9.9% (active),72.6%,,76.5%,
Oc1cccc(Nc2nc(-c3ccccn3)cs2)c1,107%,94.6,98%,,94.8%,102%,103%,122%,93.8%,109%,98%,110%,98.3%,111%,113%,99.4%,110%,,89%,
CCOc1ccc(-c2cnnn2-c2nonc2-n2cccc2)cc1,17.3%,,31.6%,10.2%,17.2%,37.3%,-75.2% (active),-9.36% (active),5.54% (active),52.6%,4.16% (active),50.7%,-19.5% (active),9.7% (active),-30.1% (active),8.24% (active),65%,,25.4%,-55.9% (active)
Cc1cc(NS(=O)(=O)c2ccc(NC(=O)COc3ccc(-c4cc5ccccc5[nH]4)cc3)cc2)no1,22.4%,,-11.3% (active),9.1% (active),30.1%,2.3% (active),-50.5% (active),18.5%,6.89% (active),47.6%,18.9%,27.3%,6.2% (active),-15.4% (active),-24.6% (active),8.98% (active),56.9%,,5.04% (active),20.8%
C[C@H]1C(=O)C23CCC1C[C@@]21O[C@@H]2C(C)(C)C=CC(=O)C23COC1=O,,105,101%,101%,83.9%,109%,105%,104%,104%,110%,118%,104%,111%,102%,108%,110%,98.7%,94.2,114%,93.2%

# From PubChem BioAssay (NCI)
